Counter-ions that a name gives are not always drawn. Like-named read-outs stand apart in the source and are kept apart here.
Tested on: thyroid hormone receptor (endogenous TRα and TRβ)
Parameters: species or system GH3-TRE-Luc (rat pituitary); GH3-TRE-Luc luciferase reporter, antagonist mode against 1 nM T3, loss of signal, qHTS
[1] = read-out: Average AC50 (uM) GH3-TRE-Antag, antagonist mode, 1 nM T3, no GH3 cytotoxicity hit, Average AC50 (uM) GH3-TRE-Antag, 24 h
[2] = read-out: Average AC50 (uM) GH3-TRE-Antag, antagonist mode, 1 nM T3, no GH3 cytotoxicity hit

CCCCCCn1cc[n+](C)c1 [1-Hexyl-3-methylimidazolium bromide]
AC50 [1]: 47.7 µM

N=C(N)NC(=O)c1nc(Cl)c(N)nc1N [Amiloride]
AC50 [1]: 16.4 µM

CCC(=O)NCC[C@@H]1CCc2ccc3c(c21)CCO3 [Ramelteon]
AC50 [2]: 39.2 µM

Cn1c(CCCC(=O)O)nc2cc(N(CCCl)CCCl)ccc21 [Bendamustine]
AC50 [2]: 28 µM

CC1(C)C2=CCCC(C)(C)[C@]23CC[C@H]1C3 [(-)-Isolongifolene]
AC50 [2]: 54.9 µM

CC(Oc1ccc(Oc2ncc(C(F)(F)F)cc2Cl)cc1)C(=O)O (stereo not shown) [Haloxyfop]
AC50 [2]: 58.9 µM

NC1=NCC2c3ccccc3Cc3ccccc3N12 (stereo not shown) [Epinastine hydrochloride]
AC50 [2]: 27.1 µM

O=C1CCCCCCCCCCCC(=O)OCCO1 [1,4-Dioxacycloheptadecane-5,17-dione]
AC50 [2]: 47.7 µM

Cc1ccc(S(=O)(=O)NC2CCCCC2)cc1 [N-Cyclohexyl-4-methylbenzenesulfonamide]
AC50 [2]: > 90 µM

CNC(=S)NC [N,N'-Dimethylthiourea]
AC50 [2]: 72 µM

C/C=C(C)/C=C/C=C(C)C [2,6-Dimethyl-2,4,6-octatriene]
AC50 [2]: > 90 µM

C=CC(=O)OCCOc1ccccc1 [2-Phenoxyethyl acrylate]
AC50 [2]: 47.8 µM

C1COC(NC(C2CC2)C2CC2)=N1 [Rilmenidine]
AC50 [2]: 29.6 µM

CC(=O)O[C@]1(C(C)=O)CC[C@H]2[C@@H]3C[C@H](C)C4=CC(=O)CC[C@]4(C)[C@H]3CC[C@@]21C [Medroxyprogesterone acetate]
AC50 [2]: 28 µM

CC/C=C(\C(=O)N[C@@H]1C(=O)N2C(C(=O)OCOC(=O)C(C)(C)C)=C(COC(N)=O)CS[C@H]12)c1csc(N)n1 [Cefcapene pivoxil hydrochloride]
AC50 [2]: 49.5 µM

C=CC(=O)OCCC#N [2-Cyanoethyl prop-2-enoate]
AC50 [2]: 62.7 µM

Cc1ccc(C(=O)C(C)CN2CCCCC2)cc1 (stereo not shown) [Tolperisone hydrochloride]
AC50 [2]: > 50 µM

COc1ccc(C(CN(C)C)C2(O)CCCCC2)cc1 (stereo not shown) [Venlafaxine hydrochloride]
AC50 [2]: 71 µM

CO/C=C(/C(=O)OC)c1ccccc1COc1cccc(C(F)(F)F)n1 [Picoxystrobin]
AC50 [2]: 0.276 µM

O=c1[nH]c(=O)n([C@H]2C[C@H](O)[C@@H](CO)O2)cc1C(F)(F)F [Trifluridine]
AC50 [2]: 23.4 µM

O=C(c1ccccc1)c1ccc(O)cc1O [2,4-Dihydroxybenzophenone]
AC50 [2]: 87 µM

CCOC(=O)OC1=C(c2cc(C)ccc2C)C(=O)N[C@]12CC[C@@H](OC)CC2 [Spirotetramat]
AC50 [2]: 69.7 µM

COc1cc(NC(=O)CC(C)=O)c(OC)cc1Cl [4'-Chloro-2',5'-dimethoxyacetoacetanilide]
AC50 [2]: > 90 µM

Cn1cnc([N+](=O)[O-])c1Sc1ncnc2[nH]cnc12 [Azathioprine]
AC50 [2]: > 50 µM

Cc1cccc(Nc2ccccc2C(=O)O)c1C [Mefenamic acid]
AC50 [2]: 27.4 µM

CCOc1cc([N+](=O)[O-])c(OCC)cc1N1CCOCC1 [4-(2,5-Diethoxy-4-nitrophenyl)morpholine]
AC50 [2]: 28.4 µM

c1csc(SSc2cccs2)c1 [2-Thienyl disulfide]
AC50 [2]: 57.5 µM

CCN(CC)c1ccc(C(=O)c2ccccc2C(=O)O)c(O)c1 [2-[4-(Diethylamino)-2-hydroxybenzoyl]benzoic acid]
AC50 [2]: 43.7 µM

CC(=O)O[C@]1(C(C)=O)CC[C@H]2[C@@H]3C=C(C)C4=CC(=O)CC[C@]4(C)[C@H]3CC[C@@]21C [Megestrol acetate]
AC50 [2]: > 20 µM

O=C(Nc1ccccc1-c1ccc(Cl)cc1)c1cccnc1Cl [Boscalid]
AC50 [2]: > 100 µM

CCCC(=O)c1cc(O)c(O)cc1O [2',4',5'-Trihydroxybutyrophenone]
AC50 [2]: 52.7 µM

COC(=O)c1c(Cl)c(Cl)c(C(=O)OC)c(Cl)c1Cl [Chlorthal-dimethyl]
AC50 [2]: 72.5 µM

Cn1cc(C(=O)[C@@H]2CCc3nc[nH]c3C2)c2ccccc21 [Ramosetron hydrochloride]
AC50 [2]: 40.9 µM

c1ccc2c(c1)Cc1ccccc1-2 [Fluorene]
AC50 [2]: 55.8 µM

CCCOc1ccc(S(=O)(=O)N2CCN(CC)CC2)cc1-c1nc2c(CC)n(Cc3ccccn3)nc2c(=O)[nH]1 [UK-343664]
AC50 [2]: 76.4 µM

Oc1c(Cl)ccc(Cl)c1Cl [2,3,6-Trichlorophenol]
AC50 [2]: > 90 µM

O=C(CCCN1CCC(C(=O)c2ccc(F)cc2)CC1)c1ccc(F)cc1 [Lenperone]
AC50 [2]: 44.5 µM

Cc1cc(O)c2c(c1)C(=O)c1cccc(O)c1C2=O [Chrysophanic acid]
AC50 [2]: 40.7 µM

Cc1cc(C(C)(C)c2ccc(O)c(C)c2)ccc1O [3,3'-Dimethylbisphenol A]
AC50 [2]: 33.1 µM

O=C(O)C1(C(=O)Nc2ccc(Cl)cc2Cl)CC1 [Cyclanilide]
AC50 [2]: 64.4 µM

Oc1cc(Cl)cc(Cl)c1 [3,5-Dichlorophenol]
AC50 [2]: 54 µM

O=C(COc1ccc(Cl)cc1)OCCNC12CC3CC(CC(C3)C1)C2 [Adafenoxate]
AC50 [2]: 26 µM

CC(C)c1c(C(=O)Nc2ccccc2)c(-c2ccccc2)c(-c2ccc(F)cc2)n1CC[C@@H](O)C[C@@H](O)CC(=O)O [Atorvastatin]
AC50 [1]: 0.321 µM

CCCCCCCCn1cc[n+](C)c1 [1-Methyl-3-octylimidazolium chloride]
AC50 [1]: 28.9 µM

OCCOCCN1CCN(C2=Nc3ccccc3Sc3ccccc32)CC1 [Quetiapine fumarate]
AC50 [1]: 23.5 µM

O=C(c1ccccc1)C1CCCCC1 [Cyclohexylphenylketone]
AC50 [2]: 69.7 µM

NC(=O)C1(N2CCCCC2)CCN(CCCC(=O)c2ccc(F)cc2)CC1 [Pipamperone dihydrochloride]
AC50 [2]: 25.9 µM

COC(=O)[C@@H]1[C@H]2C[C@H]3c4[nH]c5ccccc5c4CCN3C[C@@H]2CC[C@@H]1O [Yohimbine]
AC50 [2]: 43.8 µM

O=c1[nH]c2ccc([S+]([O-])CCN3CCC(Cc4ccc(F)cc4)CC3)cc2o1 (stereo not shown) [Besonprodil]
AC50 [2]: 75.9 µM

C=CCOC(Cn1ccnc1)c1ccc(Cl)cc1Cl (stereo not shown) [Imazalil sulfate]
AC50 [2]: 28.4 µM

Cc1cc(-n2c(=O)[nH]c(=O)n(C)c2=O)ccc1Oc1ccc(S(=O)(=O)C(F)(F)F)cc1 [Toltrazuril sulfone]
AC50 [2]: 51.6 µM

CCCCCCCCCCO[C@@H]1O[C@H](CO)[C@@H](O)[C@H](O)[C@H]1O [Decyl beta-D-glucopyranoside]
AC50 [2]: 68.4 µM

CC(C)=CCC[C@](C)(O)[C@@H]1CC=C(C)CC1 [Levomenol]
AC50 [2]: 38 µM

N=C(N)NC(=O)c1nc(Cl)c(N)nc1N [Amiloride hydrochloride]
AC50 [1]: 56.7 µM

O=C(N/N=C/c1ccccc1O)c1ccncc1 [Salinazid]
AC50 [2]: 20.5 µM

O=C(O)c1nn(Cc2ccc(Cl)cc2Cl)c2ccccc12 [Lonidamine]
AC50 [2]: > 50 µM

CCCOC(=O)c1ccc(N)cc1 [Risocaine]
AC50 [2]: 44.3 µM

C[C@]12CCC(=O)C=C1C=C[C@@H]1[C@@H]2CC[C@@]2(C)[C@H]1CC[C@@]21CCC(=O)O1 [Canrenone]
AC50 [2]: 34.1 µM

CCOC(=O)NCCOc1ccc(Oc2ccccc2)cc1 [Fenoxycarb]
AC50 [2]: 75.9 µM

CCCCNc1c(C(=O)OCC)c(C)nc2c1cnn2CC [Tracazolate hydrochloride]
AC50 [2]: 42.6 µM

Cc1cccc(N(C)C(=S)Oc2ccc3ccccc3c2)c1 [Tolnaftate]
AC50 [2]: > 20 µM

CC1(C)CC/C(=C\c2ccc(Cl)cc2)C1(O)Cn1cncn1 (stereo not shown) [Triticonazole]
AC50 [2]: > 90 µM

CC(=O)[C@@]1(O)CC[C@H]2[C@@H]3C=C(Cl)C4=CC(=O)CC[C@]4(C)[C@H]3CC[C@@]21C [Chlormadinone]
AC50 [2]: 30.7 µM

CCN(Cc1cccc(S(=O)(=O)O)c1)c1ccc(C(=C2C=CC(=[N+](CC)Cc3cccc(S(=O)(=O)[O-])c3)C=C2)c2ccccc2)cc1 [FD&C Green No. 1]
AC50 [2]: 66.2 µM

CCCCCCCCCCCCN [1-Dodecanamine]
AC50 [2]: 74.1 µM

CC1(CO)CN(c2ccccc2)NC1=O (stereo not shown) [4-(Hydroxymethyl)-4-methyl-1-phenylpyrazolidin-3-one]
AC50 [2]: 82.6 µM

CCCCC(CC)COC(=O)C(C#N)=C(c1ccccc1)c1ccccc1 (stereo not shown) [2-Ethylhexyl-2-cyano-3,3-diphenylacrylate]
AC50 [2]: 31 µM

COC(=O)Nc1ccc(Cl)c(Cl)c1 [Swep]
AC50 [2]: > 90 µM

COc1ccc2nc(NC(=O)Nc3ccccc3)sc2c1 [Frentizole]
AC50 [2]: 11.4 µM

O=C(O)c1cccc(C[C@@H]2COc3ccc(OCc4nc5cc(F)ccc5s4)cc3[C@@H]2O)c1 [CP-085958]
AC50 [2]: 53.1 µM

COc1cccc(N(C)C(=S)Oc2ccc3c(c2)CCCC3)n1 [Liranaftate]
AC50 [2]: 39.9 µM

CCO[Si](C)(CCCOCC1CO1)OCC (stereo not shown) [Diethoxy(methyl)[3-(oxiran-2-ylmethoxy)propyl]silane]
AC50 [2]: 62.6 µM

NC1CCN(c2nc3c(cc2F)c(=O)c(C(=O)O)cn3-c2ccc(F)cc2F)C1 (stereo not shown) [Tosufloxacin toluenesulfonic acid]
AC50 [2]: 21.1 µM

O=C1CCCCCCCCCCOCCCCO1 [12-Oxahexadecanolide]
AC50 [2]: 43.5 µM

CC(C)c1ccc2oc3nc(N)c(C(=O)O)cc3c(=O)c2c1 [Amlenanox]
AC50 [2]: 32.7 µM

Oc1ccc2ccc3cccc4ccc1c2c34 [1-Hydroxypyrene]
AC50 [2]: 55.7 µM

Nc1nc(N)c2nc(CNc3ccc(C(=O)N[C@@H](CCC(=O)O)C(=O)O)cc3)cnc2n1 [4-Aminofolic acid]
AC50 [2]: 25.2 µM

Nc1cc(S(=O)(=O)O)cc2cc(S(=O)(=O)O)cc(O)c12 [Monosodium 8-amino-1-naphthol-3,6-disulfonate monohydrate]
AC50 [2]: 52.6 µM

Nc1ccc(C(=O)OCCCOC(=O)c2ccc(N)cc2)cc1 [Propane-1,3-diyl bis(4-aminobenzoate)]
AC50 [2]: 59.8 µM

— article PMC6792352, “Limited Chemical Structural Diversity Found to Modulate Thyroid Hormone Receptor in the Tox21 Chemical Library” (Environmental Health Perspectives, 2019)
